Screening data from PubChem.
Nrf2 block – Nrf2 qHTS screen for inhibitors; A549 ARE-Fluc reporter, luciferase luminescence, 18-24 h; Potency, µM (highest dose often 46 µM), inactives show at the highest dose activity change, negative = inhibition, actives largely listed as inhibitors; hit rate 2.1% among 360,000; AID 504444, 2011; further: on the % scale 0 is the no-effect control and ±100 the full control effect; nearly all actives have a fitted effect of over 60% in size
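Nrf2 function is reported as luminescence of an ARE-controlled luciferase in A549 cells. Compounds were tested at several concentrations, and a CellTiter-Fluor read on the same wells flagged cytotoxicity.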
Nrf2 activator – qHTS of Nrf2 Activators; AREc32 ARE-luciferase reporter (MCF7-derived line), luminescence, 24 h; Potency, µM (titrated, usually from 46.1 µM), inactives show at the top dose activation, most hits filed as activators; hit rate 0.31% among 410,000; further: % of control where 0% means no effect; nearly all actives have a fitted effect of over 65% in size
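AREc32 cells carrying an ARE-driven firefly luciferase, 1000 cells/well in OPTI-MEM with 5% FBS, dosed after overnight attachment and incubated 24 hr at 37 deg C. Steady-Glo luminescence read after 30 min at RT.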
A549 viability – Nrf2 qHTS screen for inhibitors: counterscreen for cytotoxicity; A549 ARE-Fluc cells, CellTiter-Fluor viability, 18-24 h; Potency, µM (doses to about 46 µM), for the others: top-dose activity change, negative = cytotoxicity, most hits filed as inhibitors; hit rate 0.16% among 390,000; AID 504648, 2011; further: on the % scale 0 is the no-effect control and ±100 the full control effect
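Cytotoxicity counterscreen: CellTiter-Fluor fluorescence was measured in A549 ARE_Fluc cells after 18-24 h of compound exposure in a concentration series. The subsequent BugLite luminescent read reports ARE-luciferase activity.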
ELG1 DNA repair – qHTS screen for small molecules that inhibit ELG1-dependent DNA repair in human embryonic kidney (HEK293T) cells expressing luciferase-tagged ELG1; HEK293T ELG1-luciferase reporter, luminescence, 16 h; DNA damage induced by 5-fluorouridine; Potency, µM (doses to about 46.1 µM), for the others: at the top dose activity change, negative = inhibition, hits mostly inhibitors; hit rate 2.3% among 330,000; further: on the % scale 0 is the no-effect control and ±100 the full control effect; nearly all actives have a fitted effect of over 55% in size
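Reporter activity after DNA damage by 5-fluorouridine is monitored. Compound-treated cells incubate 16 hr at 37 °C, then ONE-Glo is added for 30 min before luminescence reading.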
Active calls of the source: *; ? = inconclusive; / = no result given; [ ] = another dose, or the depositor's remark. Only some compounds are listed: those with a hit (about 3.7% of all), similar ones and a draw of the others. The call rests on the fitted dose curve; in most records, active means well fitted curve in the direction sought with a large enough effect; inconclusive means small, poorly fitted or top-dose-only effect, or another doubt; inactive means no such curve, though single readings can be large; an effect the other way counts as inactive or inconclusive. Potency means the concentration at half of the fitted maximal effect.

SMILES	Nrf2 block	Nrf2 activator	A549 viability	ELG1 DNA repair
CCC12CN3CC(CC)(CN(C1)C3c1c[nH]c3ccccc13)C2=O (stereo not drawn)	/	2%	3%	/
Cc1[nH]c2ccccc2c1SCc1nnc(SCc2ccccc2)n1C	26µM*	-1%	3%	-20%
Cc1nn(C)cc1CNC(=O)c1cc2n(n1)C(C(F)(F)F)CC(c1cccs1)N2 (stereo not drawn)	?	1%	-7%	23µM*
CC1Cc2ccccc2N1C(=O)CSc1nnc(-c2ccccc2)c(-c2ccccc2)n1 (stereo not drawn)	23µM*	0%	0%[1.84 µM]	?
O=C(Nc1nc(-c2ccc(S(=O)(=O)N3CCCC3)cc2)cs1)c1cccs1	/	4%	-16%	8.2µM*
O=C(Nc1ccc(OC(F)F)c(Cl)c1)Nc1ccc2c(c1)OCO2	?	-1%	-25%	11%
Cc1ccc(S(=O)(=O)N2CCOCC2)cc1C(=O)Nc1ccncc1	-26%	-1%	0%	-2%
CCCCN(CC)C(=O)c1nn(-c2ccc(OC)cc2)c(=O)c2c1c1ccccc1n2C	-8%	9%	-9%	/
Cc1ccc2nc3n(c(=O)c2c1)-c1ccc(Cl)cc1C(=O)NC3CC(C)C (stereo not drawn)	/	/	/	6%
Cc1csc(=Nc2cccnc2)n1Cc1ccco1	-18%	11%	1%	-2%
CC1CCN(c2c(NCc3ccc(C(=O)N4CCN(C5CCCCC5)CC4)cc3)c(=O)c2=O)CC1	0%	0%	0%	16%
COc1ccc(CC(=O)Nc2nc(C)cs2)cc1OC	?	-1%	-7%	16µM*
O=Cc1cccc2ccc3cccc(C(=O)O)c3c12	-24%	11%	-12%	/
O=C1NC[C@@H](c2ccccc2)OC(=O)[C@H](Cc2ccc(F)cc2)C/C=C\C[C@@H]1CC(=O)N(CCO)Cc1ccccc1	26µM*	10%	?	-18%
COc1ccccc1-c1c(C)nn2c(N3CCN(c4ccccc4)CC3)cc(C)nc12	/	0%	-13%	/
CC(C)(C)C(=O)/C(=C\c1ccc([N+](=O)[O-])cc1)n1cncn1	/	/	/	12µM*
COc1ccccc1-c1nnc2n(CCc3ccccc3)c(=O)c3ccccc3n12	-14%	8%	2%	/
CN(CC(=O)NCCc1ccc(S(N)(=O)=O)cc1)Cc1ccc(Cl)cc1Cl	18µM*	0%	-6%	-13%
Cc1ccc(S(=O)(=O)Nc2ncnc3sc(C)c(C)c23)cc1	?	0%	1%	-2%
CCOc1cc(CNCc2cc(OC)cc(OC)c2)ccc1OC	8.2µM*	1%	-8%	0%
CN(C)Cc1c(C(=O)N/N=C/c2cccc(OCc3c(F)cccc3Cl)c2)nnn1-c1nonc1N	3.7µM*	0%	0%	1%
CCOC(=O)c1[nH]c2ccc(OCC)cc2c1NC(=O)CN1CCC2(CC1)OCCO2	-8%	2%	-11%	8.2µM*
CC(C)c1cc(C(=O)N2CCCC(CCC(=O)N3CCN(c4ccccn4)CC3)C2)no1 (stereo not drawn)	?	3%	-4%	12µM*
CCC1CCC2(CC1)NC(=O)N(CC(=O)Nc1cccc(S(=O)(=O)N(C)c3ccccc3)c1)C2=O (stereo not drawn)	16µM*	2%	-1%	?
CCc1nc2ccc(C(=O)NC3CCN(Cc4ccccc4)CC3)cn2c1N(CC)Cc1cccc(Br)c1	/	-3%	/	/
SMILES	Nrf2 block	Nrf2 activator	A549 viability	ELG1 DNA repair
COc1ccc(-c2cc(C(=O)N3CC(C)CC(C)C3)c3ccccc3n2)cc1OC (stereo not drawn)	-9%	3%	-11%	?
COc1ccccc1[C@@]1(C)ON(c2ccccc2C(F)(F)F)C1=O	-33%	0%	?	18µM*
Cc1ccc2nc(CSc3nc(C)nc4c3oc3ccccc34)[nH]c2c1	18µM*	0%	?	?
Cc1cccc(NC(=O)c2nc[nH]c2C(=O)NCc2ccccc2)c1	?	0%	-9%	-13%
O=C(CSc1nc(=O)n(CCCN2CCOCC2)c2c1CCC2)Nc1ccc([N+](=O)[O-])cc1	-23%	0%	-17%	?
COc1ccc(CCNC(=O)c2ccc(-c3ccc([N+](=O)[O-])cc3)o2)cc1OC	26µM*	1%	-2%	?
O=C(Nc1nnc(C2CC2)s1)c1cc(S(=O)(=O)N2CCN(c3ccccc3)CC2)ccc1Cl	-1%	0%	4%	4%
